We go through 99 compounds from PubChem BioAssay AID504465 (National Center for Advancing Translational Sciences (NCATS), 2011).

Screen size: about 2,100 compounds; about 210 (10%) were called active. Roughly 53% stayed inconclusive and do not appear here. Calls follow the shape of the dose curve; as a rule, active = well fitted inhibition curve with a large enough effect; inconclusive = small, poorly fitted or top-dose-only effect, or effect the other way; inactive = no such curve, though single readings can be large or run the other way. The list shows a part of the results. Where a call stands in place of a potency, no number is given.
Potency is read from the fitted curve at half-maximal effect.

This test in a line: IN Cell qHTS Assay for Inhibitors of the mTORC1 Signaling Pathway in MEF (Tsc2-/-, p53-/-) Cells: Sytravon. Also: nearly all actives have a fitted effect of over 60% in size. The following applies: phospho-rpS6 immunofluorescence, 24 h; series mostly up to 38.3 µM. In outline:
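Immunofluorescence of rpS6 phosphorylation (Ser235/236) in mouse embryonic fibroblasts lacking Tsc2 and p53, after 24 h compound exposure; Hoechst-normalized signal imaged, each well scored as % active cells relative to rapamycin (7.5 nM) and DMSO controls.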
A general note: qHTS replaces the single test concentration by a dilution series.
As to `Cc1ccc(NC(=O)CCNS(=O)(=O)c2cccc3nonc23)cc1Cl`, the Potency result is “inactive”.
Then `COc1ccc(Nc2nc(Nc3ccc(OC)cc3OC)nc(N3CCOCC3)n2)c(OC)c1`, with 1.31 µM (active); and `COc1cc(S(=O)(=O)NCCc2c(C)[nH]c3ccccc23)c(C)cc1C`, with “inactive”; and `O=S(=O)(c1ccccc1F)N1CCC(Oc2ccc(-n3cnnn3)cc2)CC1`, with “inactive”.
For the compound `Cc1ccc(CNS(=O)(=O)c2cc(C(=O)Nc3cccc(C(F)(F)F)c3)ccc2F)cc1`, the Potency entry was “inactive”.
Take `Cc1cc(C)c(Nc2ncnc3c2cnn3C)c(C)c1`: the Potency entry was “inactive”.
For the compound `Cc1ccc(-c2nc(-c3cccs3)c(-c3cccs3)[nH]2)cc1`, the Potency entry is “inactive”.
Then `CN1CCN(C2(CNC(=O)COc3ccc(C(C)(C)C)cc3)CCCCC2)CC1`, with 14.7 µM (active).
With `COc1ccc(-c2nc3cc(C(C)C)ccc3o2)cc1NC(=O)c1ccccc1[N+](=O)[O-]`, the Potency result is “inactive”.
As for `COc1ccc(C2C(=O)N(C3CCCCCC3)CC(=O)N2CCc2ccccc2)cc1` (centres undefined), the Potency result was “inactive”.
As for `Cc1nn(C)c2c1c(-c1ccccc1)cc(=O)n2Cc1ccccc1C#N`, the Potency entry was “inactive”.
For the compound `Cc1cccc(C2C=C(c3ccc(C)c(C)c3)Nc3nnnn32)c1` (centres undefined), the Potency entry was “inactive”.
Turning to `COc1cccc(OCc2nc3ccccc3n2CCOc2ccc(C)cc2)c1`, the Potency entry is “inactive”.
Then `COc1cc(Nc2nc(SCC(=O)c3ccc(Cl)c(Cl)c3)nc3ccccc23)cc(OC)c1`, with “inactive”; and `COc1ccc(NC(=O)c2c(NCc3ccc(C)o3)sc3c2CCC(C)C3)c(OC)c1` (centres undefined), with “inactive”.
Regarding `CCN(C(=O)c1cc2c(=O)oc3ccc(C)cc3c2s1)c1ccccc1F`, the Potency result is “inactive”.
Consider `CCN(CC)c1nc2ccccc2nc1C(=O)Nc1ccc(C(C)=O)cc1`, for which the Potency result is “inactive”.
`Cn1cc(-c2cc3n(n2)CCC(=O)N3CC(=O)NCc2ccc(Cl)cc2)c2ccccc21`: the Potency result is “inactive”.
Then `O=C(NC1CCN(Cc2ccccc2)CC1)c1ccc(Cn2c(=O)c3ccccc3n(Cc3ccc(F)cc3)c2=O)cc1`, with 2.61 µM (active); and `CCc1ccc(Sc2cc(C(=O)NCCCN3CCC(C)CC3)c3ccccc3n2)cc1`, with “inactive”; and `Fc1ccc(-c2csc(=Nc3cccc(C(F)(F)F)c3)n2Cc2ccc3c(c2)OCO3)cc1`, with “inactive”.
Turning to `Cc1ccc(NC(=O)CCS(=O)(=O)c2ccc3nc(C)sc3c2)cc1`, the Potency entry was “inactive”.
The value for `O=C(Cn1c(=O)oc2cc(S(=O)(=O)NCc3ccccc3)ccc21)NCc1ccc(Cl)cc1` was “inactive”; that for `CCOc1ccc(-c2cc(NC(=O)c3ccc(C)cc3)c(C(=O)OC)s2)cc1` was “inactive”.
On to `COc1ccc(/C=C/C(=O)Nc2ccc3nc4c(c(Nc5ccc(OC)c(OC)c5)c3c2)CCCC4)cc1`, for which the Potency was 3.69 µM (active).
Then `Cc1ccccc1S(=O)(=O)Cc1ccc(C(=O)N2CCN(c3cccc(Cl)c3)CC2)o1`, with “inactive”; and `O=C1C(Nc2ccccc2)=CC(c2ccc(Br)cc2)N1c1ccccc1` (centres undefined), with “inactive”.
Then `O=S(=O)(c1ccccc1)c1nc(-c2cccs2)oc1SCc1ccccc1F`, with “inactive”; and `COc1cc(CNC(=O)c2ccc3nc(Cc4ccccc4)oc3c2)cc(OC)c1OC`, with “inactive”.
On to `CCc1ccc2oc(C(=O)N(Cc3cccc(Cl)c3)Cc3ccco3)c(C)c2c1`, for which the Potency entry was “inactive”.
Take `CC(C)CN(CC(C)C)c1nnc(NC(=O)Nc2cccc(C(F)(F)F)c2)s1`: the Potency result was “inactive”.
As to `COC(=O)c1c(NC(=O)c2ccc(S(=O)(=O)N3CCCCC3)cc2)sc2c1CCN(C)C2`, the Potency result is “inactive”.
Turning to `CCCCN(C)CC(O)Cn1cc(/C=C/C(=O)c2ccc(Br)cc2)c2ccccc21` (centres undefined), the Potency result is “inactive”.
Then `CCn1c2c(c(=O)n3ncc(C(=O)N4CCN(c5ccc(Cl)cc5)CC4)c13)CN(Cc1ccc(OC)cc1)CC2`, with “inactive”; and `COc1ccc(Cn2c(C(=O)O)c(CNC3CCCCCC3)c3ccc(OC)cc32)cc1`, with “inactive”.
Regarding `COc1ccc(CNC(=O)c2cc(-c3ccc(OC)c(OC)c3)nc3n[nH]c(-c4ccc(C)cc4)c23)cc1`, the Potency was 14.7 µM (active).
In the case of `COc1ccccc1NC(=O)C1=C(C)Nc2nc(-c3ccco3)nn2C1c1cccc(C)c1` (centres undefined), the Potency entry is “inactive”.
Consider `Cc1cc(C)cc(NC(=O)C2CCCN2S(=O)(=O)c2ccc3nc(-c4ccccc4)[nH]c3c2)c1` (centres undefined), for which the Potency entry was “inactive”.
On to `CCOC(=O)N1CCc2c(sc3c2C(=O)NC(c2ccc(C(=O)OC)cc2)N3)C1` (centres undefined), for which the Potency entry is “inactive”.
The value for `COc1ccccc1NC(=O)CSc1nnc2c(n1)[nH]c1ccccc12` was “inactive”.
`COc1ccc(/C=C/c2nc(C#N)c(NC3CCCCC3)o2)cc1OC`: the Potency entry was “inactive”.
Regarding `Cc1ccccc1C1CC(=O)Nc2ccc3ccccc3c21` (centres undefined), the Potency entry was “inactive”.
Take `Cc1ccccc1NC(=O)Cn1c(=O)n(CCCCCC(=O)NCc2ccc3c(c2)OCO3)c(=O)c2sccc21`: the Potency entry was “inactive”.
Consider `COc1ccc(Cn2c(C(=O)O)c(CNCC(C)c3ccccc3)c3ccc(OC)cc32)cc1` (centres undefined), for which the Potency result is “inactive”.
The value for `CCCCN1C(=O)C(O)(c2c[nH]c3ccccc23)c2cc(Br)ccc21` (centres undefined) was “inactive”; that for `Cc1cccc(NC(=O)c2oc3ccc(S(=O)(=O)N4CCC5(CC4)OCCO5)cc3c2C)c1C` was “inactive”; that for `COc1ccc(N(Cc2ccccc2)C(=O)c2nc(S(C)(=O)=O)ncc2Cl)cc1` was 2.33 µM (active).
For `Cc1cccc(NC(=O)Cn2nc(-c3ccc(Cl)cc3)c3ccccc3c2=O)c1`, the Potency result is “inactive”.
Take `COc1ccc(Nc2cc(C(=O)NCCCN3CCN(c4ccc(OC)cc4)CC3)c3ccccc3n2)cc1`: the Potency result was “inactive”.
For `COc1cccc(-c2nc3c(c(SCC(=O)Nc4cccc(C)c4C)n2)Cc2c(CO)cnc(C)c2O3)c1`, the Potency entry is “inactive”.
On to `Cc1ccccc1C(=O)Nc1cccc(OCc2cc(=O)n3cccc(C)c3n2)c1`, for which the Potency result is “inactive”.
With `COCCn1c(=N)c(C(=O)NCc2ccco2)cc2c(=O)n3cc(C)ccc3nc21`, the Potency was 13.1 µM (active).
Take `Cc1oc2ncnc(N3CCCCC3)c2c1C(=O)N1CCN(c2cccc(Cl)c2)CC1`: the Potency entry was “inactive”.
In the case of `CCOC(=O)Cn1c(=O)c2c(nc(N3CCOCC3)n2Cc2ccccc2)n(C)c1=O`, the Potency was 8.26 µM (active).
Then `Cc1cccc(OCC(=O)N(Cc2ccc(C(C)(C)C)cc2)Cc2ccco2)c1`, with “inactive”.
Consider `Cc1cccc(N2CCN(c3ncnc4c3nc3n4CCCCC3)CC2C)c1` (centres undefined), for which the Potency is 14.7 µM (active).
As for `CCc1ccc(NC(=O)c2cc(S(=O)(=O)NC3CCCC3)ccc2F)cc1`, the Potency entry is “inactive”.
For the compound `COc1ccc(Cn2c(C(=O)O)c(CNCc3ccccc3F)c3ccc(OC)cc32)cc1`, the Potency result was “inactive”.
As for `Cc1ccc(OCC(=O)Nc2nnc(SCc3cc(=O)n4cc(C)ccc4n3)s2)cc1`, the Potency result is “inactive”.
Consider `CCCCC1CCC(C(=O)N2CC(=O)Nc3ccc(F)cc3C2c2ccc(F)cc2)CC1` (centres undefined), for which the Potency is 16.5 µM (active).
With `O=C(CCCn1c(=O)c2ccccc2n(Cc2cccc(Cl)c2)c1=O)NCCc1ccc(Cl)cc1`, the Potency entry was “inactive”.
As to `CCS(=O)(=O)c1oc(-c2ccc(F)cc2)nc1S(=O)(=O)c1ccccc1`, the Potency was 0.208 µM (active).
`O=C(Nc1ccc(F)cc1F)c1noc2c1CCc1ccccc1-2`: the Potency result is “inactive”.
Regarding `CCOc1ccc(C2CC(=O)c3c([nH]c(C(=O)OCc4ccccc4)c3C)C2)cc1` (centres undefined), the Potency was 16.5 µM (active).
`CCCNC(=O)C1CCN(Cc2cc3ccccc3n2Cc2ccccc2)CC1`: the Potency result is “inactive”.
Regarding `CCCn1c(=O)sc2cc(NC(=O)c3ccc(OC)c(Br)c3)ccc21`, the Potency result was “inactive”.
Consider `CCCCCn1c(-c2cccc(C)c2)nc2ccccc21`, for which the Potency result is “inactive”.
On to `COc1ccccc1CNC(=O)C(=O)NCC(c1cccnc1)N1CCN(c2ccc(F)cc2)CC1` (centres undefined), for which the Potency entry is “inactive”.
On to `CCCCC(=O)OC1=C(C(=O)c2ccccc2)N(CCC)S(=O)(=O)c2ccccc21`, for which the Potency result is “inactive”.
With `Cc1cc2c(cc1C)NC(CC(=O)Nc1ccccc1)C(=O)N2` (centres undefined), the Potency result is “inactive”.
In the case of `CC(C(=O)NCc1cccc(Br)c1)n1ncn2cccc2c1=O` (centres undefined), the Potency is 1.47 µM (active).
The value for `Cc1ccc(C)c(NC(=O)Cn2cc(C(=O)c3cccs3)c3ccccc32)c1` was “inactive”; that for `COc1ccccc1C1C(C(=O)Nc2ccccc2)=C(C)Nc2nc(-c3ccccc3)nn21` (centres undefined) was “inactive”.
`Cc1cccc(OCC(=O)Nc2ccccc2OCc2cc(=O)n3ccccc3n2)c1`: the Potency entry is “inactive”.
On to `Cc1ccc(Cl)cc1N1CCN(C(=O)c2cnn(-c3ccc(Cl)cc3)c2C2CCNCC2)CC1`, for which the Potency is 13.1 µM (active).
In the case of `CCC1=Nc2cc(C(=O)NCC(C)c3ccccc3)ccc2Sc2ccc(C)cc21` (centres undefined), the Potency result is “inactive”.
With `O=c1c(-c2cc(-c3ccc(F)cc3)nc3c2COc2ccc(Cl)cc2-3)coc2ccc(F)cc12`, the Potency entry is “inactive”.
As for `CCOC(=O)c1cnc2c(Cl)cc(Cl)cc2c1Nc1cc(C(=O)O)ccc1C`, the Potency entry is “inactive”.
The value for `CCOCCc1nn2c(=O)cc(COC(=O)c3ccc(NC(=O)c4cccs4)cc3)nc2s1` was “inactive”; that for `Cc1nn(C)c2c1c(C(F)(F)F)cc(=O)n2CC(=O)N1CCC(C)CC1` was “inactive”.
Then `CC1CCCCN1CC(=O)N1CCCc2c1c(=O)oc1ccc(OCc3ccccc3)cc21` (centres undefined), with 13.1 µM (active); and `Cn1c(=O)c2c(-c3ccc(Br)cc3)n(Cc3ccc(F)cc3)cc2n(C)c1=O`, with “inactive”; and `CCOC(=O)c1c(C)oc2nc(C)nc(NCc3ccc(Cl)cc3)c12`, with “inactive”.
`O=C(NCCCN1CCN(c2ccccc2F)CC1)c1nnc(Cc2ccc(Cl)cc2Cl)o1`: the Potency result is “inactive”.
`COc1ccc(C)cc1Nc1c2c(nc3ccccc13)CCC2`: the Potency was 7.36 µM (active).
Consider `COc1ccc(C(=O)NCC(c2ccc(Cl)cc2)N2CCCCC2)cc1` (centres undefined), for which the Potency entry is “inactive”.
Then `CCc1ccccc1NC(=O)CCNS(=O)(=O)c1ccc2c(c1)CCN2C(=O)C1CC1`, with “inactive”.
In the case of `Cc1ccc2occ(CC(=O)Nc3ccc(Cl)c(C(F)(F)F)c3)c2c1`, the Potency was 13.1 µM (active).
Take `CC(C)S(=O)(=O)c1oc(-c2ccc(F)cc2)nc1S(=O)(=O)c1ccc(F)cc1`: the Potency was 0.826 µM (active).
Turning to `Cc1nn(C(C)C(=O)NC2CCC(C)CC2)c(=O)c2c1sc1ccccc12` (centres undefined), the Potency was 5.21 µM (active).
As for `Cc1ccccc1NC(=O)Cn1c(=O)n(-c2ccc(CC(=O)NCC3CCCO3)cc2)c(=O)c2ccccc21` (centres undefined), the Potency entry was “inactive”.
Turning to `COc1cccc(C(=O)Nc2ccccc2-c2nnc(-c3cccc(OC)c3)o2)c1`, the Potency entry is “inactive”.
Turning to `O=C(Cn1cc(SCc2ccccc2)c2ccccc21)N1CCCCC1`, the Potency entry is “inactive”.
Consider `O=C(NCCCc1nc2ccccc2n1Cc1ccc(Cl)cc1)c1ccco1`, for which the Potency entry was “inactive”.
On to `COc1cc(NS(=O)(=O)c2cc(Br)cc3c2N(C(=O)C2CC2)CC3)cc(OC)c1`, for which the Potency result is “inactive”.
For `CCc1ccc(NC(=O)CSc2nc3n[nH]c(C)c3c(=N)n2-c2ccc(C)cc2)cc1`, the Potency result is “inactive”.
`CCOC(=O)CN1C(=O)C(O)(CC(=O)c2cc(OC)ccc2OC)c2ccccc21` (centres undefined): the Potency entry was “inactive”.
As to `CCCN(CCC)CC(O)Cn1cc(/C=C/C(=O)c2ccc(OCC)cc2)c2ccccc21` (centres undefined), the Potency was 14.7 µM (active).
Then `Cc1cc(Cl)ccc1NC(=O)CN1C(=O)C(=O)c2ccccc21`, with 2.07 µM (active).
